Assay results: PubChem BioAssay (NCI)
This is part of a sample that, as a whole, favours compounds with a hit. Of some 79,000 tested, about 15% had one in any assay. The source made the active and inactive calls. Rule as the data show it: active = growth inhibition above about 70%; inactive = the rest.

Key:
[1] = NCI Yeast Anticancer Drug Screen. Data for the rad50 strain (AID 155);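 also: 0% = growth of vehicle-only cultures of the same strain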; conditions: S. cerevisiae rad50 strain growth inhibition, stronger effect = higher value
Summary of the method: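 Readout: growth inhibition relative to vehicle-treated cultures. Compound exposure was carried out in a genetically defined yeast strain deficient in DNA damage repair.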

[2] = NCI Yeast Anticancer Drug Screen. Data for the mec2-1 strain (AID 157); conditions: S. cerevisiae mec2-1 strain, stronger effect = higher value
Summary of the method: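 Each compound was tested on mec2-1 yeast, a strain altered in DNA damage repair or cell cycle control. Growth inhibition is reported relative to vehicle.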

[3] = NCI Yeast Anticancer Drug Screen. Data for the sgs1 mgt1 strain (AID 161);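 also: 0% = growth of cultures given vehicle only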; conditions: S. cerevisiae sgs1 mgt1 strain, stronger effect = higher value
Summary of the method: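 Genetically altered yeast, compound exposure, growth inhibition relative to vehicle.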

[4] = NCI Yeast Anticancer Drug Screen. Data for the cln2 rad14 strain (AID 165);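 also: 0% = growth equal to vehicle treated cultures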; conditions: S. cerevisiae cln2 rad14 strain, stronger effect = higher value
Summary of the method: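 Test compounds were added to cln2 rad14 yeast cultures; inhibition of growth was then determined by comparison with vehicle treatment.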

[5] = NCI Yeast Anticancer Drug Screen. Data for the bub3 strain (AID 167); conditions: S. cerevisiae bub3 mutant strain, stronger effect = higher value
Summary of the method: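 Readout: yeast growth inhibition, expressed relative to vehicle-only wells. The test organism is a mutant strain from a panel with lesions in DNA repair or checkpoint genes.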

[6] = NCI Yeast Anticancer Drug Screen. Data for the mlh1 rad18 strain (AID 175); conditions: S. cerevisiae mlh1 rad18 strain growth inhibition, stronger effect = higher value
Summary of the method: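 Inhibition values reflect reduced growth of mutant yeast versus vehicle-treated controls following compound exposure; the mutations affect DNA damage repair.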

[7] = at 5.0 µM (retest, dose inferred, filed as 0.5)
[8] = at 50.0 µM (retest, dose inferred, filed as 5.0)

Measured: growth inhibition

CCCCN1C(=O)C(=O)N(c2ccccc2)C1=O
active: [4]; at 50.0 µM 73.8%
inactive: [1]; [7] -6% | [1]; [8] 5% | [1]; at 50.0 µM 18.2% | [2]; [7] -7% | [2]; [8] 12% | [2]; at 50.0 µM 32.9% | [3]; [7] -14% | [3]; [8] 1% | [3]; at 50.0 µM 8.65% | [4]; [7] -29% | [4]; [8] -17% | [5]; [7] -21% | [5]; [8] 11% | [5]; at 50.0 µM 1.55% | [6]; [7] -5% | [6]; [8] 15% | [6]; at 50.0 µM 16.9%

CCCCCCCCCCCCCCCCCCNCCCCCCCCCCCCCCCC
inactive: [1]; [7] 6% | [1]; [8] 3% | [1]; at 50.0 µM 52.7% | [2]; [7] -1% | [2]; [8] 8% | [2]; at 50.0 µM 38.5% | [3]; [7] 5% | [3]; [8] 0% | [3]; at 50.0 µM 49.9% | [4]; [7] -1% | [4]; [8] 2% | [5]; [7] -5% | [5]; [8] 3% | [5]; at 50.0 µM 69.2% | [6]; [7] 4% | [6]; [8] 6% | [6]; at 50.0 µM 45.8%
active: [4]; at 50.0 µM 75%

Fc1ccc(CSC(=S)Nc2ccc(F)cc2)cc1
inactive: [1]; [7] 5% | [1]; [8] 29% | [1]; at 50.0 µM 69.5% | [2]; [7] 0% | [2]; [8] 16% | [2]; at 50.0 µM 47.6% | [3]; [7] 2% | [3]; [8] 29% | [3]; at 50.0 µM 68.3% | [4]; [7] -9% | [4]; [8] -4% | [4]; at 50.0 µM 32.5% | [5]; [7] -6% | [5]; [8] 8% | [5]; at 50.0 µM 27.6%

COc1ccc2c(Cc3ccc(Cl)cc3)cncc2c1O
inactive: [1]; [7] 5% | [2]; [7] 14% | [3]; [7] 15% | [4]; [7] 2% | [5]; [7] 10%
active: [1]; [8] 91% | [1]; at 50.0 µM 98.1% | [2]; [8] 97% | [2]; at 50.0 µM 99.2% | [3]; [8] 96% | [3]; at 50.0 µM 97.2% | [4]; [8] 87% | [4]; at 50.0 µM 99% | [5]; [8] 93% | [5]; at 50.0 µM 99%

c1ccc(CCNCc2ccco2)nc1
inactive: [1]; [7] -2% | [1]; [8] -5% | [1]; at 50.0 µM 42.5% | [2]; [7] -7% | [2]; [8] -20% | [2]; at 50.0 µM 0.6% | [3]; [7] -7% | [3]; [8] -26% | [3]; at 50.0 µM -21.2% | [4]; [7] -18% | [4]; [8] -91% | [4]; at 50.0 µM 23.6% | [5]; [7] 3% | [5]; [8] -2% | [5]; at 50.0 µM -24.3%

CC1CCCC(C(O)(C(=O)O)C2CCCC(C)C2)C1 (configuration not stated)
inactive: [1]; [7] 15% | [1]; at 50.0 µM 66.3% | [2]; [7] 29% | [2]; at 50.0 µM 43% | [3]; [7] 8% | [3]; at 50.0 µM 56.5% | [4]; [7] 68% | [4]; at 50.0 µM 33.2% | [5]; [7] 14% | [5]; at 50.0 µM 25.4% | [6]; [7] 15% | [6]; at 50.0 µM 69.7%
active: [1]; [8] 72% | [2]; [8] 81% | [3]; [8] 70% | [4]; [8] 98% | [5]; [8] 97% | [6]; [8] 79%

O=[N+]([O-])c1ccc(-c2nc(/C=N/N3CCCCC3)cs2)o1
inactive: [1]; [7] 12% | [1]; [8] 57% | [1]; at 50.0 µM 69.7% | [2]; [7] 1% | [2]; [8] 26% | [2]; at 50.0 µM 43.5% | [3]; [7] 17% | [4]; [7] -7% | [4]; [8] 32% | [4]; at 50.0 µM 42.4% | [5]; [7] -1% | [5]; [8] 3% | [5]; at 50.0 µM 15.2% | [6]; [7] 16% | [6]; [8] 64% | [6]; at 50.0 µM 66.5%
active: [3]; [8] 76% | [3]; at 50.0 µM 84.5%

CCC(=NCCCCCCN=C(CC)c1cc(C)cc([N+](=O)[O-])c1O)c1cc(C)cc([N+](=O)[O-])c1O.[Fe]
inactive: [1]; [7] 10% | [1]; [8] 46% | [2]; [7] -10% | [3]; [7] 11% | [3]; [8] 35% | [4]; [7] -7% | [4]; [8] 49% | [5]; [7] -1%
active: [1]; at 50.0 µM 80.9% | [2]; [8] 79% | [2]; at 50.0 µM 72.3% | [3]; at 50.0 µM 72.2% | [4]; at 50.0 µM 70.5% | [5]; [8] 70% | [5]; at 50.0 µM 71.7%

CC(=O)O/C=C1\c2ccccc2CCC1c1ccc2ccccc2c1 (configuration not stated)
inactive: [1]; [7] 7% | [1]; [8] -5% | [1]; at 50.0 µM -4.45% | [2]; [7] -4% | [2]; [8] -13% | [2]; at 50.0 µM -23.9% | [3]; [7] 1% | [3]; [8] 11% | [3]; at 50.0 µM 0.3% | [4]; [7] -19% | [4]; [8] -22% | [4]; at 50.0 µM 1.45% | [5]; [7] 5% | [5]; [8] 4% | [5]; at 50.0 µM 27.9%

CCCCCCCCCCCCCCCCCC[N+]1(C)CCC[N+](C)(CCCCCCCCCCCCCCCCCC)CC1 (configuration not stated)
active: [2]; at 50.0 µM 83.4% | [5]; [8] 77%
inactive: [1]; [7] 2% | [1]; [8] 26% | [1]; at 50.0 µM 41.8% | [2]; [7] -3% | [2]; [8] 17% | [3]; [7] 2% | [3]; [8] 53% | [3]; at 50.0 µM 47% | [4]; [7] 0% | [4]; [8] 3% | [4]; at 50.0 µM 7.9% | [5]; [7] 0% | [5]; at 50.0 µM 50.6%
